Results published in PubChem BioAssay (NCATS).
Records with an inconclusive call do not appear. Entries that show only a call come without a potency. The source made the active and inactive calls. Calls come from the whole dose curve; as a rule, active = well fitted curve in the direction sought with a large enough effect; inconclusive = small, poorly fitted or top-dose-only effect, or another doubt; inactive = no such curve, though single readings can be large; an effect the other way counts as inactive or inconclusive.

What was measured:
[1] = Quantitative High-Throughput drug screen in 47 multiple myeloma cell lines against the NCATS MIPE library collection: MOLP8_DSMZ cell viability assay (AID 1918977); conditions: MOLP8 myeloma viability, CellTiter-Glo ATP luminescence, 48 h; series mostly up to 45.8 µM; note: nearly all actives have a fitted effect of over 45% in size
In short: (§1)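 500 cells/well; MIPE 4.0 drugs pin-transferred; 48 h, 37C, 5% CO2. CellTiter-Glo, 5 min RT, luminescence. Controls: DMSO 100%, media 0%.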

[2] = Quantitative High-Throughput drug screen in 47 multiple myeloma cell lines against the NCATS MIPE library collection: NCIH929_DSMZ cell viability assay (AID 1918978); conditions: NCI-H929 myeloma viability, CellTiter-Glo ATP, 48 h; series mostly up to 45.8 µM; note: nearly all actives have a fitted effect of over 35% in size; note: potency is the fitted concentration of half-maximal effect
In short: as §1

[3] = Quantitative High-Throughput drug screen in 47 multiple myeloma cell lines against the NCATS MIPE library collection: OCIMY1_PLB cell viability assay (AID 1918979); conditions: OCI-MY1 myeloma viability, CellTiter-Glo ATP, 48 h; series mostly up to 45.8 µM; note: nearly all actives have a fitted effect of over 35% in size
In short: as §1

[4] = Quantitative High-Throughput drug screen in 47 multiple myeloma cell lines against the NCATS MIPE library collection: MM1R_ATCC cell viability assay (AID 1918981); conditions: MM1R multiple myeloma cells, CellTiter-Glo viability, 48 h; series mostly up to 45.8 µM; note: nearly all actives have a fitted effect of over 35% in size; note: potency is the fitted concentration of half-maximal effect
Description: (§2) PI: Beverly A. Mock Ph.D.
(§3) Laboratory of Cancer Biology and Genetics,
(§4) Center for Cancer Research, National Cancer Institute,
(§5) National Institute of Health, Bethesda, Maryland
(§6) Drug resistance and disease progression are common in multiple myeloma (MM) patients, underscoring the need for new therapeutic combinations. […] We hypothesized that effective combinations would reduce MYC expression and enhance p16 activity. […] These preclinical data identify potentially useful drug combinations for evaluation in drug-resistant MM and reveal potential mechanisms of combined drug sensitivity.
(§7) Described herein is the primary MIPE qHTS used to cherrypick compounds. Validated compounds were then further tested for potential synergistic activiy.
(§8) [1] Peat TJ, Gaikwad SM, Dubois W, Gyabaah-Kessie N, Zhang S, Gorjifard S, Phyo Z, Andres M, Hughitt VK, Simpson RM, Miller MA, Girvin AT, Taylor A, Williams D, D'Antonio N, Zhang Y, Rajagopalan A, Flietner E, Wilson K, Zhang X, Shinn P, Klumpp-Thomas C, McKnight C, Itkin Z, Chen L, Kazandijian D, Zhang J, Michalowski AM, Simmons JK, Keats J, Thomas CJ, Mock BA. Drug combinations identified by high-throughput screening promote cell cycle transition and upregulate Smad pathways in myeloma. Cancer Lett. 2023 Aug 1;568:216284. doi: 10.1016/j.canlet.2023.216284. Epub 2023 Jun 24. PMID: 37356470; PMCID: PMC10408729.
(§9) SEQUENCE No. (e.g., 1, 2, 3, etc.); […] (e.g., Cells, Incubation, Reagent, etc.); VALUE and DESCRIPTION.
(§10) 1; Cells; 5 uL; white, solid bottom 1536-well Greiner assay plate.
(§11) 2; Compounds; 23 nL; Kalypsis pin tool (Wako USA) equipped with a 1536-well pin head to transfer to the assay plates.
(§12) 3; Incubation; 48 hours; 37C incubation.
(§13) 4; Reagent;5uL; CellTiter Glo (Promega).
(§14) 5; Detector; 425V; Luminescence; Viewlux PerkinElmer.
(§15) NOTES (numbers refer to Sequence numbers above)
(§16) 1. The cell-based screening methods employed in this study were like those previously published. Briefly, the corresponding myeloma cell lines were screened in 1,536-well plates with 500 cells, 5-uL per well for inhibition of cell viability (assessed by measuring ATP levels with CellTiterGlo).
(§17) 2. NCATS MIPE 4.0 library of approved and investigational drugs were added using the Kalypsis pin tool. Wells treated with DMSO only for 100% viability and media only for 0% viability were used as controls.
(§18) 3. The assay plates were covered and incubated for 48 hours in a 37C, 5% CO2 incubator with controlled humidity.
(§19) 4. After 48 hours, CellTilter-GloTM luminescent substrate mix (Promega) reagent was added to the assay plate and plates we incubated for 5 min at room temperature.
(§20) 5. Signal was measured as median relative luminescence units on a ViewLux (PerkinElmer) multiplate reader.
(§21) [1] Heske CM, Davis MI, Baumgart JT, Wilson K, Gormally MV, Chen L, Zhang X, Ceribelli M, Duveau DY, Guha R, Ferrer M, Arnaldez FI, Ji J, Tran HL, Zhang Y, Mendoza A, Helman LJ, Thomas CJ. Matrix Screen Identifies Synergistic Combination of PARP Inhibitors and Nicotinamide Phosphoribosyltransferase (NAMPT) Inhibitors in Ewing Sarcoma. Clin Cancer Res. 2017 Dec 1;23(23):7301-7311. doi: 10.1158/1078-0432.CCR-17-1121. Epub 2017 Sep 12. PMID: 28899971; PMCID: PMC6636827.

[5] = Quantitative High-Throughput drug screen in 47 multiple myeloma cell lines against the NCATS MIPE library collection: LP1_DSMZ cell viability assay (AID 1918982); conditions: LP1 myeloma viability, CellTiter-Glo ATP luminescence, 48 h; series mostly up to 45.8 µM; note: nearly all actives have a fitted effect of over 35% in size
Description: as §2, §3, §4, §5, §6, §7, §8, §9, §10, §11, §12, §13, §14, §15, §16, §17, §18, §19, §20, §21

[6] = Quantitative High-Throughput drug screen in 47 multiple myeloma cell lines against the NCATS MIPE library collection: OCIMY7_PLB cell viability assay (AID 1918987); conditions: OCI-MY7 myeloma viability, CellTiter-Glo ATP, 48 h; series mostly up to 45.8 µM; note: nearly all actives have a fitted effect of over 65% in size; note: potency is the fitted concentration of half-maximal effect
In short: as §1

[7] = Quantitative High-Throughput drug screen in 47 multiple myeloma cell lines against the NCATS MIPE library collection: OCIMY5_PLB cell viability assay (AID 1918988); conditions: OCI-MY5 myeloma viability, ATP luminescence, 48 h; series mostly up to 45.8 µM; note: nearly all actives have a fitted effect of over 65% in size; note: potency is the fitted concentration of half-maximal effect
Description: as §2, §3, §4, §5, §6, §7, §8, §9, §10, §11, §12, §13, §14, §15, §16, §17, §18, §19, §20, §21

[8] = Quantitative High-Throughput drug screen in 47 multiple myeloma cell lines against the NCATS MIPE library collection: KMS34_JCRB cell viability assay (AID 1918985); conditions: KMS34 myeloma viability, CellTiter-Glo ATP luminescence, 48 h; series mostly up to 45.8 µM; note: nearly all actives have a fitted effect of over 40% in size; note: potency is the fitted concentration of half-maximal effect
In short: as §1

[9] = Quantitative High-Throughput drug screen in 47 multiple myeloma cell lines against the NCATS MIPE library collection: L363_DSMZ cell viability assay (AID 1918984); conditions: L363 myeloma viability, CellTiter-Glo ATP luminescence, 48 h; series mostly up to 45.8 µM; note: nearly all actives have a fitted effect of over 40% in size; note: potency is the fitted concentration of half-maximal effect
Description: as §2, §3, §4, §5, §6, §7, §8, §9, §10, §11, §12, §13, §14, §15, §16, §17, §18, §19, §20, §21

[10] = Quantitative High-Throughput drug screen in 47 multiple myeloma cell lines against the NCATS MIPE library collection: MM1S_ATCC cell viability assay (AID 1918980); conditions: MM1S myeloma viability, CellTiter-Glo ATP luminescence, 48 h; series mostly up to 45.8 µM; note: nearly all actives have a fitted effect of over 45% in size; note: potency is the fitted concentration of half-maximal effect
Description: as §2, §3, §4, §5, §6, §7, §8, §9, §10, §11, §12, §13, §14, §15, §16, §17, §18, §19, §20, §21

| Structure (SMILES) | outcome [1] | Potency [2] | outcome [3] | Potency [4] | outcome [5] | Potency [6] | Potency [7] | Potency [8] | Potency [9] | Potency [10] |
| --- | --- | --- | --- | --- | --- | --- | --- | --- | --- | --- |
| CN1C(=O)COc2c(C(=O)NC3CN4CCC3CC4)cc(Cl)cc21 (stereo not drawn) | inactive | inactive | inactive | inactive | inactive | – | – | – | – | – |
| O=C(O)CCCc1ccc(N(CCCl)CCCl)cc1 | – | – | inactive | 23.5 µM (active) | – | 4.69 µM (active) | inactive | – | – | – |
| CC(NC(C)(C)C)C(=O)c1cccc(Cl)c1 (stereo not drawn) | – | inactive | inactive | – | – | – | 13.2 µM (active) | inactive | – | – |
| C[C@]12CC[C@@H]3c4ccc(OC(=O)N(CCCl)CCCl)cc4CC[C@H]3[C@@H]1CC[C@@H]2OP(=O)(O)O | inactive | inactive | inactive | – | inactive | – | – | inactive | inactive | – |
| CCC1(c2ccc(N)cc2)CCC(=O)NC1=O (stereo not drawn) | inactive | inactive | inactive | inactive | inactive | – | inactive | inactive | – | inactive |
| O=P1(N(CCCl)CCCl)NCCCO1 (stereo not drawn) | – | 8.33 µM (active) | inactive | – | inactive | – | – | – | 10.5 µM (active) | inactive |
| CC(C)C[C@H](CN)CC(=O)O | inactive | inactive | inactive | inactive | inactive | – | – | inactive | – | – |
| C[C@]12CCC(=O)C=C1CC[C@@H]1[C@H]3CC[C@](C)(O)[C@@]3(C)CC[C@@H]12 | – | inactive | inactive | – | – | 30.3 µM (active) | 48.1 µM (active) | – | – | 38.2 µM (active) |
| CC(C)c1cccc(C(C)C)c1O | inactive | inactive | inactive | inactive | inactive | – | – | inactive | – | 8.33 µM (active) |
| C[C@](O)(CS(=O)(=O)c1ccc(F)cc1)C(=O)Nc1ccc(C#N)c(C(F)(F)F)c1 | – | 0.296 µM (active) | – | 2.35 µM (active) | – | 0.469 µM (active) | 0.372 µM (active) | – | – | 0.372 µM (active) |
| C[C@]12CC[C@H]3[C@@H](CC[C@@]45O[C@H]4C(O)=C(C#N)C[C@]35C)[C@H]1CC[C@H]2O | – | inactive | inactive | – | inactive | 5.26 µM (active) | – | 16.6 µM (active) | inactive | 1.48 µM (active) |
| COc1cc(OC)c(OC)cc1C=O | – | inactive | inactive | inactive | inactive | – | inactive | inactive | inactive | – |
| CN1C(=O)CCS(=O)(=O)C1c1ccc(Cl)cc1 (stereo not drawn) | inactive | 20.9 µM (active) | – | inactive | inactive | inactive | inactive | inactive | inactive | 18.7 µM (active) |
